{"source": "PubChem BioAssay (NCATS)", "note": "“And” between values parts separate entries of the source, which are not always exact repeats. Identical values can stand only once. Inconclusive results are not listed. Unmarked numbers belong to inactive results. The source made the active and inactive calls. Calls come from the whole dose curve; as a rule, active = well fitted activation curve with a large enough effect; inconclusive = small, poorly fitted or top-dose-only effect; inactive = no such curve, though single readings can be large or run the other way. Potency is the fitted concentration of half-maximal effect."}
{"target": "Cellular tumor antigen p53 (Homo sapiens) (UniProt P04637)", "sequence (P04637 whole entry, looked up)": "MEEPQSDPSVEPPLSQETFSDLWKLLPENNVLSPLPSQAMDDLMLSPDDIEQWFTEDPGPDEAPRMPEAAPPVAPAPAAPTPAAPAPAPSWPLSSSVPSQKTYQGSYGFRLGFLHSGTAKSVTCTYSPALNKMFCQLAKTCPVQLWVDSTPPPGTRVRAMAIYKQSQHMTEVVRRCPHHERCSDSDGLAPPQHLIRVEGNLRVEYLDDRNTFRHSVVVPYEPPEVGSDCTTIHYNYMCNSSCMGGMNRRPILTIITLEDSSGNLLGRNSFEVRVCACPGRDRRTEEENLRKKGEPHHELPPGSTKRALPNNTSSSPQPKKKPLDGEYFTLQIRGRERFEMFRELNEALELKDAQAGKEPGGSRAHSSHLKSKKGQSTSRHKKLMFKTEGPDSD", "assay": "Primary qHTS for small molecule compounds that upregulate eGFP-tagged delta133p53alpha (in N-terminal) cells. (AID 2060322); note: nearly all actives have a fitted effect of over 75% in size;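 for activation: cells pre-induced with doxycycline then dosed without doxycycline; series mostly up to about 56 µM; 0% = DMSO vehicle and 100% = reference activator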", "details": "NCI-H358 eGFP-delta133p53alpha fluorescence, 24 h; activation: stronger effect = higher value", "procedure,_shortened": "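NCI-H358 cells pre-induced 24 h with 10 ng/ml doxycycline for eGFP-delta133p53alpha, plated dox-free and exposed 24 h at 37C to titrated compounds. Fixed, Hoechst-stained; gated GFP peak intensity by laser scanning cytometry, normalized to DMSO (0%) and 57.5 uM 5-azacytidine (100%).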"}
{"compound": "Cc1ccc(C(=O)c2ccc(CC(=O)O)n2C)cc1", "activation": "14.1%"}
{"compound": "COc1cc2c(cc1OC)C(C(C(=O)N(CCc1ccc(OC)c(OC)c1OC)CCc1ccc(OC)c(OC)c1OC)c1ccccc1)=NCC2", "note": "(stereo not given)", "activation": "3.95%"}
{"compound": "O=C(O)CCCC[P+](c1ccccc1)(c1ccccc1)c1ccccc1", "activation": "20.9%"}
{"compound": "CC(C)(Oc1ccc(Cl)cc1)C(=O)OCCCOC(=O)C(C)(C)Oc1ccc(Cl)cc1", "activation": "-6.69%"}
{"compound": "C=CC(=O)Nc1cccc(Nc2nc(NC3CCC(N(C)C)CC3)nc3c2ncn3C(C)C)c1", "note": "(stereo not given)", "Potency": "4.85 µM (active)"}
{"compound": "CC12CCC(CC1)C(C)(C)O2", "activation": "-0.565%"}
{"compound": "CC1(C)OC[C@@H](COC(=O)CCc2ccc(OC[C@@H](O)CNCCNC(=O)N3CCOCC3)cc2)O1", "activation": "10%"}
{"compound": "Nc1ccc(C(=O)Nc2ccccc2N)cc1", "activation": "-7.53%"}
{"compound": "COC(=O)/C=C(/C)N", "activation": "8.47%"}
{"compound": "O=c1cc(CO)occ1O", "activation": "-9.6%"}
{"compound": "O=C(O)c1ccccc1S", "activation": "19.8%"}
{"compound": "Cc1ncc(CO)c(CO)c1O", "activation": "-24.3%"}
{"compound": "C[C@H]1[C@H](O)O[C@@H]2O[C@@]3(C)CC[C@@H]4[C@H](C)CC[C@@H]1[C@@]24OO3", "Potency": "21.7 µM (active)"}
{"compound": "CC(C(=O)O)c1ccc(C(=O)c2ccccc2)s1", "note": "(stereo not given)", "activation": "0%"}
{"compound": "COc1cc2c(cc1OC)C(=O)CC2", "activation": "-2.82%"}
{"compound": "[O-][n+]1cccc(CO)c1", "activation": "20.1%"}
{"compound": "NC(=O)NC1NC(=O)NC1=O", "note": "(stereo not given)", "activation": "-17.5%"}
{"compound": "O=C1c2c(O)cccc2Cc2cccc(O)c21", "activation": "-24.3%"}
{"compound": "C=C1C(=O)OC2C=C(C)CCC=C(C)CCC12", "note": "(stereo not given)", "activation": "22%"}
{"compound": "COc1ccc([C@@H]2CC(=O)c3c(O)cc(O[C@@H]4O[C@H](CO[C@@H]5O[C@@H](C)[C@H](O)[C@@H](O)[C@@H]5O)[C@@H](O)[C@H](O)[C@@H]4O)cc3O2)cc1O", "activation": "4.43% and 6.54%"}
{"compound": "NC1CCC(Nc2nc(Nc3ccc(C(=O)N4CCCCC4)cc3)c3ncn(-c4cccc(F)c4)c3n2)CC1", "note": "(stereo not given)", "activation": "-1.24%"}
{"compound": "O=C(NCC(O)CO)c1c(I)c(C(=O)NCC(O)CO)c(I)c(N(CCO)C(=O)CO)c1I", "note": "(stereo not given)", "activation": "-8.37%"}
{"compound": "COCCOCC(OC)OC", "activation": "-6.69%"}
{"compound": "Nc1ncn([C@@H]2O[C@H](CO)[C@@H](O)[C@@H]2O)c(=O)n1", "activation": "26.1%"}
{"compound": "Nc1nc2ncc(CNc3ccc(C(=O)N[C@@H](CCC(=O)O)C(=O)O)cc3)nc2c(=O)[nH]1", "activation": "-10%"}
{"compound": "Cc1c(Cn2ccnc2)c2ccccc2n1CCC(=O)O", "activation": "-8.47%"}
{"compound": "CC(C)C[C@@H]1[C@H](c2ccccc2)OC(=O)N1CCCN1CCCCCC1", "activation": "1.67%"}
{"compound": "CCCCN=C(N)NC(=N)N", "activation": "9.6%"}
{"compound": "CCCN(CCc1cccs1)[C@H]1CCc2c(O)cccc2C1", "activation": "5.08%"}
{"compound": "O=C1C(CCS(=O)c2ccccc2)C(=O)N(c2ccccc2)N1c1ccccc1", "note": "(stereo not given)", "activation": "15.1%"}
{"compound": "CC=C1C2C=C(C)CC1(N)c1ccc(=O)[nH]c1C2", "note": "(stereo not given)", "activation": "-14.9%"}
{"compound": "O=C1C(Cl)=C(N2CCOCC2)C(=O)N1c1ccc(Cl)c(Cl)c1", "activation": "-1%"}
{"compound": "CN1CCCC(n2nc(Cc3ccc(Cl)cc3)c3ccccc3c2=O)CC1", "note": "(stereo not given)", "activation": "10.9% and 17.6%"}
{"compound": "CN(C)CCCSc1ccccc1NC(=O)/C=C/c1ccccc1", "activation": "-10%"}
{"compound": "CC[N+](CC)(CCNC(=O)C(=O)NCC[N+](CC)(CC)Cc1ccccc1Cl)Cc1ccccc1Cl", "activation": "-9.6%"}
{"compound": "CCOc1ccc(Cc2nccc3cc(OCC)c(OCC)cc23)cc1OCC", "activation": "-22.6%"}
{"compound": "C[N+]1(C)[C@@H]2CC(OC(=O)[C@H](CO)c3ccccc3)C[C@H]1[C@H]1O[C@@H]12", "note": "(stereo not given in full)", "activation": "14%"}
{"compound": "Cc1ccccc1C(C(=O)NC1CCCC1)N(C(=O)Cn1cnc2ccccc21)c1cccc(F)c1", "note": "(stereo not given)", "activation": "-4.95%"}
{"compound": "CN=C(N)NC(=O)Nc1c(C)cccc1C", "activation": "5.86%"}
{"compound": "CCCCCCCCCCCCCCCCCC(=O)O", "activation": "24.3%"}
